We go through 1 sequence from article PMC7862700, “An all-to-all approach to the identification of sequence-specific readers for epigenetic DNA modifications on cytosine”.

Common to all, as to test: DAPPL (digital affinity profiling via proximity ligation, sequencing); 10 mM Tris-HCl pH 7.5, 50 mM NaCl, 1 mM DTT, 4% glycerol, room temperature, 30 min; GST-TFs on glutathione beads, 16-mer random dsDNA library, 0.1% formaldehyde crosslink after washing; high values mean tight binding
The target in one assay is T1, FEV (Homo sapiens, UniProt Q99581 1-238).
T1 sequence: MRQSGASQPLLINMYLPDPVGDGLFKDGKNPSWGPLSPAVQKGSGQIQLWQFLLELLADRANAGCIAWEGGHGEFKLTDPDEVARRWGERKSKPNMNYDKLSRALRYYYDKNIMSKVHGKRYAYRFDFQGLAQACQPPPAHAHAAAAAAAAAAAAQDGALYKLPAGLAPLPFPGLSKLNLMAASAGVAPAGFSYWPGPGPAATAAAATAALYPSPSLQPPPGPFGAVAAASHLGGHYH
The note with it: protein: recombinant; tags: N-terminal GST; dsDNA, one strand shown. In short, it runs like this: (§1)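 Human transcription factors were made in yeast as GST fusions, captured on glutathione beads and barcoded with DNA. With a tag-only sample included, the pool was incubated with 200 nmole of a random double-stranded 16-mer DNA library in Tris/NaCl/DTT/glycerol buffer at room temperature for 30 min, then crosslinked with 0.1% formaldehyde after washing, ligated by proximity, amplified and sequenced. For binding signal, each hexamer's read frequency for a factor is divided by its frequency for the tag-only sample.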

In a further assay the target is ETV5 (Homo sapiens, UniProt P41161 1-510). The note with it: protein: recombinant; tags: N-terminal GST; dsDNA, one strand shown. In short, it runs like this: as §1
A further assay addresses HSF1 (Homo sapiens, UniProt Q00613 1-529). Conditions: protein: recombinant; tags: N-terminal GST; chain copies: 3; dsDNA, one strand shown. In short, it runs like this:
as §1

Another assay concerns the target T2, SPIC (Homo sapiens, UniProt Q8N5J4 1-248).
T2 sequence: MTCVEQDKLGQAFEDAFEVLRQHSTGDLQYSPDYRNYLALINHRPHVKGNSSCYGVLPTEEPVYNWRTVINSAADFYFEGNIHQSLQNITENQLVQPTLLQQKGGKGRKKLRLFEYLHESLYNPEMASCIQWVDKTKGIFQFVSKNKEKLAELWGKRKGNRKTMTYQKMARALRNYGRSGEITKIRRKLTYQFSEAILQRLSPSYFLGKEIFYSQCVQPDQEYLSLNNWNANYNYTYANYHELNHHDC
Conditions: protein: recombinant; tags: N-terminal GST; dsDNA, one strand shown. In short, it runs like this:
as §1

In the next assay the target is ELF4 (Homo sapiens, UniProt Q99607 1-663). The note with it: protein: recombinant; tags: N-terminal GST; dsDNA, one strand shown. In short, it runs like this:
as §1

A further assay addresses T3, ELK4 (Homo sapiens, UniProt P28324-2 1-405).
T3 sequence: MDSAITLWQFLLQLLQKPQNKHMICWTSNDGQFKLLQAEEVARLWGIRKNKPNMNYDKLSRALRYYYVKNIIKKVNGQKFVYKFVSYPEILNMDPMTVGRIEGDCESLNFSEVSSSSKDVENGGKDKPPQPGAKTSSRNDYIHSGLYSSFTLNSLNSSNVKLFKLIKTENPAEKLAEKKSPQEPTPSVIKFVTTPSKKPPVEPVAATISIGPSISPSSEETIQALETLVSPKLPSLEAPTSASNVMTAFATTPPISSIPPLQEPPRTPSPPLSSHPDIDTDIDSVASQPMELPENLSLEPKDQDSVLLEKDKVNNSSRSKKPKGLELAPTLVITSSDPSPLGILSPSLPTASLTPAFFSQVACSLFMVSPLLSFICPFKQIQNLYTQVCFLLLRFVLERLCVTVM
The note with it: protein: recombinant; tags: N-terminal GST; dsDNA, one strand shown. The method, boiled down: as §1

Another assay addresses T4, ETV2 (Homo sapiens, UniProt O00321 1-342).
T4 sequence: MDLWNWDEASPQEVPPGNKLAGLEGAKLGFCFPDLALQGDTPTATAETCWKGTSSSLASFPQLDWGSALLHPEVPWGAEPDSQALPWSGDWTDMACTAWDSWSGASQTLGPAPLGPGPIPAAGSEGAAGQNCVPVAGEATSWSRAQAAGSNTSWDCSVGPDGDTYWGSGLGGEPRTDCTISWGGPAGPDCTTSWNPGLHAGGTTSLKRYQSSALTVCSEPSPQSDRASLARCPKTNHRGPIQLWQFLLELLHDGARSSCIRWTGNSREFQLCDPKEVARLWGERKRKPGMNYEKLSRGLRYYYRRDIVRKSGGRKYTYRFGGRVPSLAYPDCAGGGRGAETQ
Conditions: protein: recombinant; tags: N-terminal GST; dsDNA, one strand shown. In short, it runs like this:
as §1

A further assay concerns the target T5, ELF3 (Homo sapiens, UniProt P78545 1-371).
T5 sequence: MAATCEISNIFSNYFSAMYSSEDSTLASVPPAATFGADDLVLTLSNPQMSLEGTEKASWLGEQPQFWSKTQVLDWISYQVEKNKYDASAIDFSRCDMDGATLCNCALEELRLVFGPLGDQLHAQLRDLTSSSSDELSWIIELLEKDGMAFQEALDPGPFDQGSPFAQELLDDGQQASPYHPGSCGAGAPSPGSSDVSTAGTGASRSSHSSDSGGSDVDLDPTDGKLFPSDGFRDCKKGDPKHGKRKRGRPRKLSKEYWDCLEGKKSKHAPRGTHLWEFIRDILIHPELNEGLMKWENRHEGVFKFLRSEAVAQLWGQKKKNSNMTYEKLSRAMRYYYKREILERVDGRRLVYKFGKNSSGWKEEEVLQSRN
The note with it: protein: recombinant; tags: N-terminal GST; dsDNA, one strand shown. The method, boiled down:
as §1

The next assay addresses CRX (Homo sapiens, UniProt O43186 1-299). Conditions: protein: recombinant; tags: N-terminal GST; dsDNA, one strand shown. The method, boiled down: as §1
Another assay concerns the target ETV1 (Homo sapiens, UniProt P50549 1-477). The note with it: protein: recombinant; tags: N-terminal GST; dsDNA, one strand shown. In short, it runs like this: as §1
For the next assay, the target named is T6, ERF (Homo sapiens, UniProt P50548 1-548).
T6 sequence: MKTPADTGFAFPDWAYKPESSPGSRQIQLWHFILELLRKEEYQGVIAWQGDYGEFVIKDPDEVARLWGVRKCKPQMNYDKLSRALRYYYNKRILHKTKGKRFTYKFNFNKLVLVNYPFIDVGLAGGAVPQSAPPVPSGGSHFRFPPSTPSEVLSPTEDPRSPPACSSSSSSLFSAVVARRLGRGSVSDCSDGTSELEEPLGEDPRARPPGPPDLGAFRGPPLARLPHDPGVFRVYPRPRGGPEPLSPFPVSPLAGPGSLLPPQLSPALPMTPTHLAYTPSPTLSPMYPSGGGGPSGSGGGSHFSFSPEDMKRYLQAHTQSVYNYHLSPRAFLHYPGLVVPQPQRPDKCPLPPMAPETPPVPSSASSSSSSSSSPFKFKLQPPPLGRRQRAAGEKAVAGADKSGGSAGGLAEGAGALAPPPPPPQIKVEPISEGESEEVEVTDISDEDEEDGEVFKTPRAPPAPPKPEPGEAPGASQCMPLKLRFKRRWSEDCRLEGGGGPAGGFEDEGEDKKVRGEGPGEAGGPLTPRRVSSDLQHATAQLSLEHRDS
Conditions: protein: recombinant; tags: N-terminal GST; dsDNA, one strand shown. In short, it runs like this:
as §1

Another assay deals with T7, ETV3L (Homo sapiens, UniProt Q6ZN32 1-361).
T7 sequence: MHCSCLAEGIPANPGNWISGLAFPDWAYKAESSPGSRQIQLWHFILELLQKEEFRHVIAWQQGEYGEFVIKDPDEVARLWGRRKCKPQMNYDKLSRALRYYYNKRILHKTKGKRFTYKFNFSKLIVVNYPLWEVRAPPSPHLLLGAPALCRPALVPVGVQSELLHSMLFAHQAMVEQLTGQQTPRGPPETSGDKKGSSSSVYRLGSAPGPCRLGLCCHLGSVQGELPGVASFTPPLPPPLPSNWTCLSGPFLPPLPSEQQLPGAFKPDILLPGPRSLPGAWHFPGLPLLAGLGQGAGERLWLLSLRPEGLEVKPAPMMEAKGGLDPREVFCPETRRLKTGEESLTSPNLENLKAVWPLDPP
The note with it: protein: recombinant; tags: N-terminal GST; dsDNA, one strand shown. The method, boiled down:
as §1

The target of another assay is T8, ETS2 (Homo sapiens, UniProt P15036 1-469).
T8 sequence: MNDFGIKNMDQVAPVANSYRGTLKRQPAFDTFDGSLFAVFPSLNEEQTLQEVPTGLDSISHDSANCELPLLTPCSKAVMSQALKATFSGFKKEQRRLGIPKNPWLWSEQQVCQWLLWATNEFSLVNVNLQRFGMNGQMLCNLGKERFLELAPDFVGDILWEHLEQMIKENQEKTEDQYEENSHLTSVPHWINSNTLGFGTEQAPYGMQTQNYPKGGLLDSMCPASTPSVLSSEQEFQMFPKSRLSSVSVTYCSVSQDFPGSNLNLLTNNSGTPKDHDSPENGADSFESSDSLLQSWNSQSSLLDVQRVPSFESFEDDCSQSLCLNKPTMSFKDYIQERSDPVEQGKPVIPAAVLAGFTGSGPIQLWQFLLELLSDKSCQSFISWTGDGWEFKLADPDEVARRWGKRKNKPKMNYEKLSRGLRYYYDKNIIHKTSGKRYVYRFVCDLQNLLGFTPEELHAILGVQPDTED
Conditions: protein: recombinant; tags: N-terminal GST; dsDNA, one strand shown. The method, boiled down:
as §1

A further assay deals with T9, SPDEF (Homo sapiens, UniProt O95238 1-335).
T9 sequence: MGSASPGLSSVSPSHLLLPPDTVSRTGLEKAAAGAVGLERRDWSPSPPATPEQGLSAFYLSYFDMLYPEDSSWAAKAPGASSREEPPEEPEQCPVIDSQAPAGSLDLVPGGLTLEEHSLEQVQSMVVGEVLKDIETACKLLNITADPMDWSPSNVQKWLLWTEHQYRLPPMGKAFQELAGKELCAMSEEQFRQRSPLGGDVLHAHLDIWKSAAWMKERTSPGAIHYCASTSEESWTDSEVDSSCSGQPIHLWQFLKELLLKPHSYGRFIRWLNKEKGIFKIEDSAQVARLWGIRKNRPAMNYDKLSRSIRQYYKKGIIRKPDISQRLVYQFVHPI
The note with it: protein: recombinant; tags: N-terminal GST; dsDNA, one strand shown. In short, it runs like this:
as §1

In another assay the target is T10, ETV7 (Homo sapiens, UniProt Q9Y603 1-341).
T10 sequence: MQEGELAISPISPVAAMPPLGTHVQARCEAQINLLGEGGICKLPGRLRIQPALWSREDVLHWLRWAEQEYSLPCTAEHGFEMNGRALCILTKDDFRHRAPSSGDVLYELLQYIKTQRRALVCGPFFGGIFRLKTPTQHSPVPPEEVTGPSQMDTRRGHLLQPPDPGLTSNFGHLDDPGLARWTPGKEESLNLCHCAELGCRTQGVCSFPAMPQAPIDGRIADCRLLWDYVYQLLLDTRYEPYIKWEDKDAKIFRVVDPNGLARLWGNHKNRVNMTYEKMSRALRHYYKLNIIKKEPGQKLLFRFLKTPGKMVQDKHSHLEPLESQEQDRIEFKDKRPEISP
The note with it: protein: recombinant; tags: N-terminal GST; dsDNA, one strand shown. The method, boiled down:
as §1

The target in the next assay is T11, ELF5 (Homo sapiens, UniProt Q9UKW6-2 1-255).
T11 sequence: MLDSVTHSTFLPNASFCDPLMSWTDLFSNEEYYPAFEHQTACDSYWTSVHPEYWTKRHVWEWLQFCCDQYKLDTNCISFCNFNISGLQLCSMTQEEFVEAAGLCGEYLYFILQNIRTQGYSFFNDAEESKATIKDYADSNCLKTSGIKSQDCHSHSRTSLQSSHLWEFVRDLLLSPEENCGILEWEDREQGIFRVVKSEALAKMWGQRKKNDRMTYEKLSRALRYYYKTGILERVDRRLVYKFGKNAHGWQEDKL
The note with it: protein: recombinant; tags: N-terminal GST; dsDNA, one strand shown. In short, it runs like this:
as §1

Another assay addresses T12, ETV3 (Homo sapiens, UniProt P41162-2 1-143).
T12 sequence: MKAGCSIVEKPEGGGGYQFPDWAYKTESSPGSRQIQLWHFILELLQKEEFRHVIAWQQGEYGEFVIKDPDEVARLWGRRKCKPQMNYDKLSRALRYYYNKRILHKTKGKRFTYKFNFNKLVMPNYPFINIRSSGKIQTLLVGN
Conditions: protein: recombinant; tags: N-terminal GST; dsDNA, one strand shown. The method, boiled down:
as §1

Another assay concerns the target ETV6 (Homo sapiens, UniProt P41212 1-452). Conditions: protein: recombinant; tags: N-terminal GST; dsDNA, one strand shown. In short, it runs like this: as §1

Chain of ETV6 (P41212 whole entry): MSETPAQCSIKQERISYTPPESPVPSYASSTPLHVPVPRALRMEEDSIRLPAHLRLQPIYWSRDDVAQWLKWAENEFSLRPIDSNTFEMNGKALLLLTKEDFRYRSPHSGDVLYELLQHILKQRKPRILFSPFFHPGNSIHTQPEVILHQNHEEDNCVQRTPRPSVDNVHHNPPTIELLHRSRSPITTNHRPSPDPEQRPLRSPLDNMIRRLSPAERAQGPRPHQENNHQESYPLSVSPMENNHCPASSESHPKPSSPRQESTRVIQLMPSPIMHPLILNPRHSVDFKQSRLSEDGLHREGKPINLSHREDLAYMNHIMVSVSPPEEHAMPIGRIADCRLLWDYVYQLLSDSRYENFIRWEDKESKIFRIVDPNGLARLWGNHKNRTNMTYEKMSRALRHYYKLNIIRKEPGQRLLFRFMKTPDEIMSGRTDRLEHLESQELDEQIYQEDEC
Chain of ETV1 (P50549 whole entry): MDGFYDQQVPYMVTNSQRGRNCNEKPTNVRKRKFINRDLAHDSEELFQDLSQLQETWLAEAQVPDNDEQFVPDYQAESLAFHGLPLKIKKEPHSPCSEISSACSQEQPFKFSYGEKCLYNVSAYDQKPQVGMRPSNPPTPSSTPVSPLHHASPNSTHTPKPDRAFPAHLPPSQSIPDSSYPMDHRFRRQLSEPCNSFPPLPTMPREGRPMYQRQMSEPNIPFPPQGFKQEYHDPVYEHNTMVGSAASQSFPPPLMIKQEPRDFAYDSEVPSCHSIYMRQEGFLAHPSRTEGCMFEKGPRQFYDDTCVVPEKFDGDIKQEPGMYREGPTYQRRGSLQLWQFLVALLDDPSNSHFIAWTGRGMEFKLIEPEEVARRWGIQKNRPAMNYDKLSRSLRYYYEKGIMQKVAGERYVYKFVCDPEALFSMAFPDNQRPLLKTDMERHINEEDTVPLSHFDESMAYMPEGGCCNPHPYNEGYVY
Chain of CRX (O43186 whole entry): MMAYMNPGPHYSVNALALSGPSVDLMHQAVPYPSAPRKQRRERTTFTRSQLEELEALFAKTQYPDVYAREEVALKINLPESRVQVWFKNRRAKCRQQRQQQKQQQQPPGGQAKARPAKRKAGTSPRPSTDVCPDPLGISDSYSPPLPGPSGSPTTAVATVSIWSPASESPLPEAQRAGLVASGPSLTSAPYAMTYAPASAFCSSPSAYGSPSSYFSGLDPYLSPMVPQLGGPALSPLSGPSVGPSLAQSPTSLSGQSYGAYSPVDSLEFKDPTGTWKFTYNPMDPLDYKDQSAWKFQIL
Chain of ELF4 (Q99607 whole entry): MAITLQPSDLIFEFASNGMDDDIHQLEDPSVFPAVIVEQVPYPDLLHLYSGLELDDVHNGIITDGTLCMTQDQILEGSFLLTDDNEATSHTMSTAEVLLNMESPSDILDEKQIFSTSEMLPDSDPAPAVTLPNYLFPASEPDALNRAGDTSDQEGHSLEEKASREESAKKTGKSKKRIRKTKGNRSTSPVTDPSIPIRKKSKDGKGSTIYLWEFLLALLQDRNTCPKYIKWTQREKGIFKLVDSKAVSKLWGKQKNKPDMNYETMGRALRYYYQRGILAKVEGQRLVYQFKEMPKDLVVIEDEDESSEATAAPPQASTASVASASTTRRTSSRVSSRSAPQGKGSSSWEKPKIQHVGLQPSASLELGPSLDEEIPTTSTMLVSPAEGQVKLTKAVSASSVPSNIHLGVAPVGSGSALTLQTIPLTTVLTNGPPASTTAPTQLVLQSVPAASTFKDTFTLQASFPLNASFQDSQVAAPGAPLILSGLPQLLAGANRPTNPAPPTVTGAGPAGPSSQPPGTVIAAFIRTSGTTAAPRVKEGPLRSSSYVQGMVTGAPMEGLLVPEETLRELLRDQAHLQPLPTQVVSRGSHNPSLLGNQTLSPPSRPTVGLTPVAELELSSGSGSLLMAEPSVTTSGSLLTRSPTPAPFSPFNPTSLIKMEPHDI
Chain of HSF1 (Q00613 whole entry): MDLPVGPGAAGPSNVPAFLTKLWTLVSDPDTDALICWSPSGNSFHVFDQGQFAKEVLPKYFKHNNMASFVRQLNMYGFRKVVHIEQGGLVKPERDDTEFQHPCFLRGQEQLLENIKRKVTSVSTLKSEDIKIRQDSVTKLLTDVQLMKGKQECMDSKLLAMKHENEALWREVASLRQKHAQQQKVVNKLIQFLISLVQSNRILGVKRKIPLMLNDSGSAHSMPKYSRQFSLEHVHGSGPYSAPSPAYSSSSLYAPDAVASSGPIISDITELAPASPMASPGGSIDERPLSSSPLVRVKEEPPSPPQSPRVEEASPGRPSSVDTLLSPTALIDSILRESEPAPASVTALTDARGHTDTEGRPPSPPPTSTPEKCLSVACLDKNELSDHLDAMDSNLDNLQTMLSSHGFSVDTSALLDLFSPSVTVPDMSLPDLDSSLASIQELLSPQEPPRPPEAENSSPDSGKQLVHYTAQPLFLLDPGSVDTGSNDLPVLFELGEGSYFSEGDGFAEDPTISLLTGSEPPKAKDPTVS
Chain of ETV5 (P41161 whole entry): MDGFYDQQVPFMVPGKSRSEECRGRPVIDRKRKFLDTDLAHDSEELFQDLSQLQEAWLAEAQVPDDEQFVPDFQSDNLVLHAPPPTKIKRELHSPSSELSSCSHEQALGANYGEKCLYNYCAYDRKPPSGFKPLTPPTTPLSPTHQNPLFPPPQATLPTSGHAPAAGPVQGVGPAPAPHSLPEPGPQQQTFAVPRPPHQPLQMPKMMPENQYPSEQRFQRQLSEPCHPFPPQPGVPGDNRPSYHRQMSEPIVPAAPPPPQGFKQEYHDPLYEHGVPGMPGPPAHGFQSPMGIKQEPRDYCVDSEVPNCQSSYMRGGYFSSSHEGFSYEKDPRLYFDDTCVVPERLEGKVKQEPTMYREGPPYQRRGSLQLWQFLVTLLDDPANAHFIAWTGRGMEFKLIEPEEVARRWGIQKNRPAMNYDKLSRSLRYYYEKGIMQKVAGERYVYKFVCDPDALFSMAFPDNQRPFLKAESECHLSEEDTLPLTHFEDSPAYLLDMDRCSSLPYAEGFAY

As to GCTCCC, the binding signal was 1.28 fold enrichment (6-mer frequency, TF over GST control) in the assay with FEV; 1.39 fold enrichment (6-mer frequency, TF over GST control) with ETV5; 1.07 fold enrichment (6-mer frequency, TF over GST control) with HSF1; 1.16 fold enrichment (6-mer frequency, TF over GST control) with SPIC; 1.32 fold enrichment (6-mer frequency, TF over GST control) with ELF4; 1.4 fold enrichment (6-mer frequency, TF over GST control) with ELK4. Also, the binding signal in the assay with ETV2 is 1.32 fold enrichment (6-mer frequency, TF over GST control); with ELF3, 1.35 fold enrichment (6-mer frequency, TF over GST control); with CRX, 1.04 fold enrichment (6-mer frequency, TF over GST control); with ETV1, 1.24 fold enrichment (6-mer frequency, TF over GST control); with ERF, 1.29 fold enrichment (6-mer frequency, TF over GST control); with ETV3L it was 1.27 fold enrichment (6-mer frequency, TF over GST control). The binding signal was 1.35 fold enrichment (6-mer frequency, TF over GST control) in the assay with ETS2; 1.47 fold enrichment (6-mer frequency, TF over GST control) with SPDEF; 1.31 fold enrichment (6-mer frequency, TF over GST control) in the assay with ETV7; 1.33 fold enrichment (6-mer frequency, TF over GST control) with ELF5; 1.21 fold enrichment (6-mer frequency, TF over GST control) with ETV3; 1.25 fold enrichment (6-mer frequency, TF over GST control) with ETV6.
